Source: PubChem BioAssay (NCI)
This is part of a sample that, as a whole, favours compounds with a hit. Of some 79,000 tested, about 15% had one in any assay. Activity calls are given as the source filed them. Rule as the data show it: active = growth inhibition above about 70%; inactive = the rest.

How the values were obtained:
[1] = NCI Yeast Anticancer Drug Screen. Data for the rad52 strain (AID 147);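 also: 0% = growth of vehicle-treated control cultures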; conditions: S. cerevisiae rad52 mutant growth inhibition, hits give high values
Method in brief: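 Screen used a yeast mutant impaired in DNA repair. After compound exposure, growth was measured. Values reflect inhibition compared with vehicle-treated cells.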

[2] = NCI Yeast Anticancer Drug Screen. Data for the wt1 strain (AID 149);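 also: 0% = growth of vehicle-treated wt1 cultures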; conditions: S. cerevisiae wt1 strain (SPY 50644) growth inhibition, hits give high values
Method in brief: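 Vehicle-normalised growth inhibition; strain wt1; compound exposure.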

[3] = NCI Yeast Anticancer Drug Screen. Data for the rad50EPP+ strain (AID 151);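 also: 0% = growth of vehicle-treated control cultures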; conditions: S. cerevisiae rad50 mutant strain, hits give high values
Method in brief: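 Exposing the rad50EPP+ strain to each compound, growth was compared with vehicle-only cultures to give inhibition.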

[4] = NCI Yeast Anticancer Drug Screen. Data for the mgt1 strain (AID 153); conditions: S. cerevisiae mgt1 mutant growth inhibition, hits give high values
Method in brief: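 Genetically defined yeast (mgt1) treated with compound; inhibition of growth expressed against vehicle-treated controls.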

[5] = NCI Yeast Anticancer Drug Screen. Data for the rad50 strain (AID 155);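 also: 0% = growth of vehicle-only cultures of the same strain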; conditions: S. cerevisiae rad50 strain growth inhibition, hits give high values
Method in brief: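 A DNA repair-deficient yeast mutant serves as the test organism; compound-induced growth inhibition is calculated against vehicle-treated cells.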

[6] = NCI Yeast Anticancer Drug Screen. Data for the mec2-1 strain (AID 157); conditions: S. cerevisiae mec2-1 strain, hits give high values
Method in brief: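 Readout is yeast growth inhibition, normalised to vehicle-treated controls, in the mec2-1 strain exposed to compound.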

[7] = NCI Yeast Anticancer Drug Screen. Data for the rad14 strain (AID 159);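 also: 0% = growth of vehicle-treated control cultures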; conditions: S. cerevisiae rad14 strain growth inhibition, hits give high values
Method in brief: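 Vehicle-treated cultures served as the baseline for growth inhibition of a DNA repair-mutant yeast strain exposed to each compound.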

[8] = NCI Yeast Anticancer Drug Screen. Data for the sgs1 mgt1 strain (AID 161);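 also: 0% = growth of cultures given vehicle only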; conditions: S. cerevisiae sgs1 mgt1 strain, hits give high values
Method in brief: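 Percent growth inhibition was derived by comparing compound-exposed mutant yeast with vehicle-exposed cultures. The strain carries alterations in DNA damage repair.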

[9] = NCI Yeast Anticancer Drug Screen. Data for the CLN2oe strain (AID 163);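 also: 0% = growth of vehicle-only control cultures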; conditions: S. cerevisiae CLN2oe strain, hits give high values
Method in brief: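 Values reflect how much compound exposure reduced yeast growth, referenced to vehicle-exposed cells. Assay organism is a strain with a defined genetic change affecting cell-cycle control.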

[10] = NCI Yeast Anticancer Drug Screen. Data for the cln2 rad14 strain (AID 165);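 also: 0% = growth equal to vehicle treated cultures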; conditions: S. cerevisiae cln2 rad14 strain, hits give high values
Method in brief: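 Relative to vehicle controls, growth inhibition of compound-treated cln2 rad14 yeast was recorded.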

[11] = NCI Yeast Anticancer Drug Screen. Data for the bub3 strain (AID 167); conditions: S. cerevisiae bub3 mutant strain, hits give high values
Method in brief: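 Inhibition values come from growth of compound-treated mutant yeast normalised to vehicle-treated controls.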

[12] = NCI Yeast Anticancer Drug Screen. Data for the wt2 strain (AID 169);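 also: 0% = growth of vehicle-treated yeast cultures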; conditions: S. cerevisiae wt2 strain growth inhibition, hits give high values
Method in brief: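 Values express reduction in yeast growth under compound treatment, referenced to vehicle-treated cells.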

[13] = NCI Yeast Anticancer Drug Screen. Data for the mlh1 strain (AID 171);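 also: 0% = growth of vehicle-treated control cultures of the same strain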; conditions: S. cerevisiae mlh1 strain growth inhibition, hits give high values
Method in brief: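 Steps: expose the defined-mutant yeast strain to compound; expose a parallel culture to vehicle; measure growth; express compound effect as inhibition relative to the vehicle culture.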

[14] = NCI Yeast Anticancer Drug Screen. Data for the sgs1 strain (AID 173);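 also: 0% = growth of vehicle-only control cultures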; conditions: S. cerevisiae sgs1 mutant, hits give high values
Method in brief: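 Treat defined-mutant yeast with compound; measure growth; calculate inhibition relative to vehicle-treated cells.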

[15] = NCI Yeast Anticancer Drug Screen. Data for the mlh1 rad18 strain (AID 175); conditions: S. cerevisiae mlh1 rad18 strain growth inhibition, hits give high values
Method in brief: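 Test agents were incubated with a yeast strain of defined genotype (DNA damage repair defect). Inhibition of growth was derived by comparison with vehicle-exposed cultures.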

[16] = NCI Yeast Anticancer Drug Screen. Data for the rad18 strain (AID 177); conditions: S. cerevisiae rad18 mutant growth inhibition, hits give high values
Method in brief: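 A genetically defined yeast mutant impaired in DNA damage repair was treated with test compounds, then its growth was measured against cultures receiving vehicle alone.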

[17] = at 5.0 µM (retest, dose inferred, filed as 0.5)
[18] = at 50.0 µM (retest, dose inferred, filed as 5.0)

Measured: growth inhibition

COc1ccc(/C=C(/C)[N+](=O)[O-])cc1
active: [1]; at 11.0 µM 81% | [1]; at 33.0 µM 95% | [1]; at 100.0 µM 99% | [2]; at 33.0 µM 72% | [2]; at 100.0 µM 99% | [3]; at 3.7 µM 83% | [3]; at 11.0 µM 94% | [3]; at 33.0 µM 97% | [3]; at 100.0 µM 99% | [4]; at 33.0 µM 80% | [4]; at 100.0 µM 99% | [5]; at 11.0 µM 79% | [5]; at 33.0 µM 94% | [5]; [18] 94% | [5]; at 50.0 µM 80.3% | [5]; at 100.0 µM 99% | [6]; at 33.0 µM 78% | [6]; [18] 98% | [6]; at 50.0 µM 90.3% | [6]; at 100.0 µM 99% | [7]; at 100.0 µM 99% | [8]; [18] 85% | [8]; at 50.0 µM 87.8% | [9]; at 33.0 µM 71% | [9]; at 100.0 µM 99% | [10]; [18] 94% | [11]; at 33.0 µM 93% | [11]; [18] 99% | [11]; at 50.0 µM 90.8% | [11]; at 100.0 µM 98% | [12]; at 100.0 µM 99% | [13]; at 33.0 µM 97% | [13]; at 100.0 µM 99% | [14]; at 33.0 µM 86% | [14]; at 100.0 µM 98% | [15]; [18] 99% | [15]; at 50.0 µM 81.5% | [16]; at 100.0 µM 99%
inactive: [1]; at 1.2 µM 8% | [1]; at 3.7 µM 36% | [2]; at 1.2 µM -28% | [2]; at 3.7 µM -21% | [2]; at 11.0 µM -18% | [3]; at 1.2 µM 57% | [4]; at 1.2 µM -22% | [4]; at 3.7 µM -17% | [4]; at 11.0 µM 0% | [5]; at 1.2 µM -10% | [5]; at 3.7 µM 23% | [5]; [17] 49% | [6]; at 1.2 µM -44% | [6]; at 3.7 µM -51% | [6]; [17] 16% | [6]; at 11.0 µM -34% | [7]; at 1.2 µM -20% | [7]; at 3.7 µM -25% | [7]; at 11.0 µM -24% | [7]; at 33.0 µM 69% | [8]; [17] 28% | [9]; at 1.2 µM -3% | [9]; at 3.7 µM -10% | [9]; at 11.0 µM -9% | [10]; [17] 37% | [10]; at 50.0 µM 60% | [11]; at 1.2 µM -27% | [11]; at 3.7 µM -28% | [11]; [17] 28% | [11]; at 11.0 µM -6% | [12]; at 1.2 µM -5% | [12]; at 3.7 µM -4% | [12]; at 11.0 µM -1% | [12]; at 33.0 µM 59% | [13]; at 1.2 µM -12% | [13]; at 3.7 µM -16% | [13]; at 11.0 µM -2% | [14]; at 1.2 µM 20% | [14]; at 3.7 µM 41% | [14]; at 11.0 µM 42% | [15]; [17] 22% | [16]; at 1.2 µM -14% | [16]; at 3.7 µM -8% | [16]; at 11.0 µM -17% | [16]; at 33.0 µM 42%

C[C@]12CCC(=O)C=C1CC[C@@H]1C2CC[C@@]2(C)C1CC[C@@H]2OC(=O)C12OC1CCC2=O (stereo partly specified)
inactive: [1]; at 1.2 µM 0% | [1]; at 3.7 µM 23% | [1]; at 11.0 µM 37% | [2]; at 1.2 µM -2% | [2]; at 3.7 µM -9% | [2]; at 11.0 µM 8% | [2]; at 33.0 µM 66% | [3]; at 1.2 µM 9% | [3]; at 3.7 µM 25% | [3]; at 11.0 µM 69% | [4]; at 1.2 µM -8% | [4]; at 3.7 µM -11% | [4]; at 11.0 µM 27% | [5]; at 1.2 µM -15% | [5]; at 3.7 µM -4% | [5]; [17] -16% | [5]; at 11.0 µM 29% | [6]; at 1.2 µM 5% | [6]; at 3.7 µM 14% | [6]; [17] 6% | [6]; at 11.0 µM 33% | [7]; at 1.2 µM -9% | [7]; at 3.7 µM -11% | [7]; at 11.0 µM 5% | [8]; [17] 8% | [9]; at 1.2 µM 10% | [9]; at 3.7 µM 12% | [9]; at 11.0 µM 14% | [9]; at 33.0 µM 39% | [10]; [17] 39% | [10]; [18] 67% | [10]; at 50.0 µM 65.1% | [11]; at 1.2 µM 1% | [11]; at 3.7 µM 23% | [11]; [17] 27% | [11]; at 11.0 µM 45% | [12]; at 1.2 µM -3% | [12]; at 3.7 µM 9% | [12]; at 11.0 µM 36% | [13]; at 1.2 µM 19% | [13]; at 3.7 µM 17% | [13]; at 11.0 µM 51% | [15]; [17] -21% | [16]; at 1.2 µM 9% | [16]; at 3.7 µM 14% | [16]; at 11.0 µM 39%
active: [1]; at 33.0 µM 83% | [1]; at 100.0 µM 96% | [2]; at 100.0 µM 96% | [3]; at 33.0 µM 94% | [3]; at 100.0 µM 97% | [4]; at 33.0 µM 92% | [4]; at 100.0 µM 97% | [5]; at 33.0 µM 79% | [5]; [18] 87% | [5]; at 50.0 µM 86.2% | [5]; at 100.0 µM 95% | [6]; at 33.0 µM 90% | [6]; [18] 86% | [6]; at 50.0 µM 88.8% | [6]; at 100.0 µM 97% | [7]; at 33.0 µM 75% | [7]; at 100.0 µM 96% | [8]; [18] 93% | [8]; at 50.0 µM 88.7% | [9]; at 100.0 µM 96% | [11]; at 33.0 µM 79% | [11]; [18] 96% | [11]; at 50.0 µM 84.5% | [11]; at 100.0 µM 96% | [12]; at 33.0 µM 91% | [12]; at 100.0 µM 96% | [13]; at 33.0 µM 94% | [13]; at 100.0 µM 97% | [15]; [18] 92% | [15]; at 50.0 µM 85.4% | [16]; at 33.0 µM 83% | [16]; at 100.0 µM 97%
